Results on eight molecules are retold here after PubChem BioAssay (Tox21).

Where “and” joins values, the source holds several entries; their conditions need not be identical. Identical values can stand only once. Records with an inconclusive call do not appear. The source holds several records for some structures; these can differ, active in one and inactive in another. Calls of active or inactive are those of the source. Unless noted, calls follow the shape of the dose curve; as a rule, active = well fitted curve in the direction sought with a large enough effect in the repeat runs; inconclusive = weak or mixed curves; inactive = no such curve, though single readings can be large; an effect the other way counts as inactive or inconclusive.

A short description of experiment [1]: qHTS assay to identify small molecule antagonists of the peroxisome proliferator-activated receptor delta (PPARd) signaling pathway - cell viability counter screen (AID 743213). Also: nearly all actives have a fitted effect of over 50% in size. Also: potency is read from the fitted curve at half-maximal effect. In a few lines: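 HEK293H PPARd UAS-bla cells, 5 h pre-incubation, compound + L165041 300 nM final, 17 h 37 C; B/G FRET substrate 2 h RT; then CellTiter-Glo 30 min RT, luminescence.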

In experiment [2] the target is Peroxisome proliferator-activated receptor delta (Homo sapiens) (UniProt Q03181). Kind of experiment: qHTS assay to identify small molecule antagonists of the peroxisome proliferator-activated receptor delta (PPARd) signaling pathway (AID 743215; active = well fitted inhibition curve with a large enough effect in the signal ratio in the repeat runs, not every such curve was filed as active; the % refers to the signal ratio;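 also: cells stimulated with agonist L165041 at 300 nM final during compound exposure; series mostly up to about 62 µM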). In a few lines:
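Read-out is beta-lactamase FRET fluorescence, measured 2 h after substrate addition at room temperature. Beforehand, UAS-bla HEK293H cells carrying the PPARd reporter were exposed to compounds with L165041 at 300 nM final for 17 h at 37 C.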
A general note: In qHTS, concentration-response curves come from the screen itself.

Experiment [3] can be described thus: qHTS assay to identify small molecule antagonists of the farnesoid-X-receptor (FXR) signaling pathway - cell viability counter screen (AID 743221; active = well fitted cell-killing curve with a large enough effect in the repeat runs, not every such curve was filed as active; also: nearly all actives have a fitted effect of over 50% in size). In a few lines: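 Multiplexed counter screen: viability of FXR-bla HEK 293T cells under agonist stimulation by chenodeoxycholic acid (50 uM, final) and test compound for 16 h at 37 C, measured by CellTiter-Glo luminescence in the reporter wells.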

The nature of experiment [4]: qHTS assay to identify small molecule agonists of the NFkB signaling pathway - cell viability counter screen (AID 1159515; calls by dose curve; also: nearly all actives have a fitted effect of over 55% in size; also: potency is read from the fitted curve at half-maximal effect). A digest of the protocol:
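Luminescence from CellTiter-Glo (30 min, room temperature) gives viability, measured in the same wells as the beta-lactamase reporter read. Cells were NFkB-bla ME-180, 2,000 per well, treated 5 hr with compounds.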

A short description of experiment [5]: qHTS assay to identify small molecule agonists of the endoplasmic reticulum stress response signaling pathway (AID 1159516; active = well fitted activation curve with a large enough effect in the signal ratio in the repeat runs, not every such curve was filed as active; the % refers to the signal ratio). A digest of the protocol:
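Read-out is beta-lactamase cleavage of a FRET substrate (405 nm excitation; 460 and 530 nm emissions) in ESRE-bla HeLa cells after a 5 hr compound exposure at 37 C. Substrate incubation ran 2 hr at room temperature.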

Experiment [6] in a line: qHTS assay to identify small molecule agonists of the endoplasmic reticulum stress response signaling pathway - cell viability counter screen (AID 1159517; calls by dose curve;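 also: HeLa cells carrying an ER stress response element beta-lactamase reporter; series mostly up to about 61 µM; nearly all actives have a fitted effect of over 50% in size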). In a few lines:
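ESRE-bla HeLa cells, 1,500 per well, seeded overnight then treated with compounds for 5 hr at 37 C. After the beta-lactamase read, viability in the same wells is measured by CellTiter-Glo luminescence after 30 min at room temperature.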

Experiment [7] is described as follows: qHTS assay to identify small molecule antagonists of the retinoid-related orphan receptor gamma (ROR-gamma) signaling pathway - cell viability counter screen (AID 1159520). Also: nearly all actives have a fitted effect of over 50% in size. A digest of the protocol:
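Tet-on ROR gamma CHO cells were given compounds for 2 hr, then doxycycline hyclate at 1 uM final, and incubated 16 hr at 37 C. Viability was measured as ATP content by CellTiter-Glo luminescence.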

Experiment [8] addresses Nuclear receptor ROR-gamma (Homo sapiens) (UniProt P51449). Kind of experiment: qHTS assay to identify small molecule antagonists of the retinoid-related orphan receptor gamma (ROR-gamma) signaling pathway (AID 1159521; also: nearly all actives have a fitted effect of over 50% in size; also: potency is read from the fitted curve at half-maximal effect). A digest of the protocol: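 Cells were plated, rested 4 h at 37 C, exposed to compounds for 2 h, then given 1 uM final doxycycline hyclate to induce RORγ expression. After 16 h, ONE-Glo luminescence from the ROR response element reporter was measured.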

Experiment [9] can be described thus: qHTS assay to identify small molecule agonists of the AP-1 signaling pathway (AID 1159526; calls by dose curve).
The target in experiment [10] is Retinoic acid receptor RXR-alpha (Homo sapiens) (UniProt P19793). Kind of experiment: qHTS assay to identify small molecule agonists of the RXR signaling pathway (AID 1159527; calls by dose curve; also: nearly all actives have a fitted effect of over 35% in size; also: potency is read from the fitted curve at half-maximal effect). A digest of the protocol: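 Cells plated at 2,000/well, rested 5 hr at 37 C, pin-dosed with DMSO compound solutions, incubated 16 hr, then loaded with B/G FRET substrate for 2 hr at RT before dual-emission fluorescence reading.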
Chain of Retinoic acid receptor RXR-alpha (Homo sapiens) (P19793 whole entry, looked up): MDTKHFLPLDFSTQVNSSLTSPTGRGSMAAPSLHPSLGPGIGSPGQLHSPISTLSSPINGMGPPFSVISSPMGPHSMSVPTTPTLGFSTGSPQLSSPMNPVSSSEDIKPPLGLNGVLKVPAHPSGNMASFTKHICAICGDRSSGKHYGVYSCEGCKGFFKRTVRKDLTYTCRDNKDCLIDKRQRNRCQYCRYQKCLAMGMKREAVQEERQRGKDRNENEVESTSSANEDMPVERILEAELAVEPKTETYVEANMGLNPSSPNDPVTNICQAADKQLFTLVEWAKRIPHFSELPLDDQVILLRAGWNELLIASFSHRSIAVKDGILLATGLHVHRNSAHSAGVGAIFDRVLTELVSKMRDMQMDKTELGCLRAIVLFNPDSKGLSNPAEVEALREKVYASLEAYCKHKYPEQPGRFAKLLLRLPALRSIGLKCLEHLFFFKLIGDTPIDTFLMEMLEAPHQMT

Experiment [11] in a line: qHTS assay to identify small molecule agonists of the RXR signaling pathway - cell viability counter screen (AID 1159529). Also: nearly all actives have a fitted effect of over 50% in size. Also: potency is read from the fitted curve at half-maximal effect. A digest of the protocol:
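Steps: seed RXR-alpha-UAS-bla HEK 293T cells in assay medium containing 2% charcoal-stripped FBS; incubate 5 hr; add compounds in DMSO; incubate 16 hr at 37 C; after the bla read, add CellTiter-Glo and read luminescence at 30 min.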

The nature of experiment [12]: qHTS assay to identify small molecule antagonists of the retinoid acid receptor (RAR) signaling pathway - cell viability counter screen (AID 1159551). Also: nearly all actives have a fitted effect of over 35% in size. In a few lines:
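Luminescent ATP quantitation (CellTiter-Glo) gave cell viability in C3RL4 cells exposed to test chemicals for 6 h at 37 C alongside 1 uM final retinol.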

A short description of experiment [13]: qHTS assay to identify small molecule agonists of the farnesoid-X-receptor (FXR) signaling pathway - cell viability counter screen (AID 743218). Also: nearly all actives have a fitted effect of over 45% in size. A digest of the protocol: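 HEK 293T FXR-bla cells; 5 h pre-incubation, 16 h compound exposure at 37 C; LiveBLAzer substrate 2 h RT, then CellTiter-Glo 30 min RT, luminescence.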
Experiment [14] can be described thus: qHTS assay to identify small molecule agonists of the vitamin D receptor (VDR) signaling pathway - cell viability counter screen (AID 743224). A digest of the protocol:
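Luminescence from CellTiter-Glo, read after 30 min at room temperature, reports viability of VDR-bla cells treated with compounds for 16 h at 37C in the wells used for the beta-lactamase FRET read.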

Experiment [15] is described as follows: qHTS assay to identify small molecule antagonists of the vitamin D receptor (VDR) signaling pathway - cell viability counter screen (AID 743225). Also: nearly all actives have a fitted effect of over 50% in size. In a few lines:
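HEK293T VDR-bla; cpd + 1a,25-(OH)2D3 3 nM final, 16 h 37C/5% CO2; B/G FRET substrate 2 h RT; then CellTiter-Glo 30 min RT, luminescence.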

Experiment [16] is described as follows: qHTS assay to identify small molecule agonists of the AP-1 signaling pathway - cell viability counter screen (AID 1159525; calls by dose curve; also: nearly all actives have a fitted effect of over 55% in size). A digest of the protocol:
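AP-1-bla ME-180 cells in Opti-MEM with 0.5% dialyzed FBS, compound exposure 5 h at 37 C in 15-point titration. Viability read in the same wells as ATP content by CellTiter-Glo luminescence, normalised to tetra-n-octylammonium bromide and DMSO controls.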

For experiment [17], the target named is Bile acid receptor (Homo sapiens) (UniProt Q96RI1). The experiment in a line: qHTS assay to identify small molecule antagonists of the farnesoid-X-receptor (FXR) signaling pathway (AID 743217; active = well fitted inhibition curve with a large enough effect in the signal ratio in the repeat runs, not every such curve was filed as active; the % refers to the signal ratio). A digest of the protocol: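 HEK 293T FXR-UAS-bla, 5000 cells/well; compound + CDCA 50 uM final; 16 h, 37 °C; B/G FRET substrate 2 h RT; fluorescence.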
Chain of Bile acid receptor (Homo sapiens) (Q96RI1 whole entry, looked up): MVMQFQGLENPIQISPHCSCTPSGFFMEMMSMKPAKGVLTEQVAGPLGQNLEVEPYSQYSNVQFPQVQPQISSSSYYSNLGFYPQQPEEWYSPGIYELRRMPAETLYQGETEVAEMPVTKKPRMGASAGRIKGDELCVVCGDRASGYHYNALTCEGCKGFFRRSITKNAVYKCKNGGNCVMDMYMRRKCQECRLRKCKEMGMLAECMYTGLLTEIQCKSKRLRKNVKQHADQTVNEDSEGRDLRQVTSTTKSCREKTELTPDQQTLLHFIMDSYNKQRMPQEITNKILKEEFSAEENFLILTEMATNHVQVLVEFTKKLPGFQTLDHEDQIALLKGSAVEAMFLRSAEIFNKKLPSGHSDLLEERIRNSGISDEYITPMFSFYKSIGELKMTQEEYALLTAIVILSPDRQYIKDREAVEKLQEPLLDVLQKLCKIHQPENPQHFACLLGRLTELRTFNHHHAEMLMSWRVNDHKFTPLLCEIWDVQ
The target is the same in experiment [18]. Kind of experiment: qHTS assay to identify small molecule agonists of the farnesoid-X-receptor (FXR) signaling pathway (AID 743220; active = well fitted activation curve with a large enough effect in the signal ratio in the repeat runs, not every such curve was filed as active; the % refers to the signal ratio). A digest of the protocol:
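Beta-lactamase reporter under UAS control in GeneBLAzer FXR HEK 293T cells (5000/well) measured with LiveBLAzer FRET substrate after 2 h at room temperature. Compound exposure lasted 16 h at 37C.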

A short description of experiment [19]: qHTS assay to identify small molecule antagonists of the retinoic acid receptor (RAR) signaling pathway (AID 1159552; also: nearly all actives have a fitted effect of over 50% in size). In a few lines: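 Retinol at 1 uM final stimulated RARE-luciferase expression in C3RL4 cells exposed to test compounds for 6 hr at 37 C. Reduced luminescence, read 30 min after detection reagent, indicated pathway antagonism.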
Experiment [20] deals with Vitamin D3 receptor (Homo sapiens) (UniProt P11473). The experiment in a line: qHTS assay to identify small molecule antagonists of the vitamin D receptor (VDR) signaling pathway (AID 743223; active = well fitted inhibition curve with a large enough effect in the signal ratio in the repeat runs, not every such curve was filed as active; the % refers to the signal ratio). A digest of the protocol: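 Cells carrying a VDR-driven beta-lactamase reporter (VDR-bla) were co-treated with compound and 3 nM final 1alpha,25-dihydroxyvitamin D3 for 16 h at 37C; reporter activity was measured as FRET substrate fluorescence after 2 h at room temperature.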
Chain of Vitamin D3 receptor (Homo sapiens) (P11473 whole entry, looked up): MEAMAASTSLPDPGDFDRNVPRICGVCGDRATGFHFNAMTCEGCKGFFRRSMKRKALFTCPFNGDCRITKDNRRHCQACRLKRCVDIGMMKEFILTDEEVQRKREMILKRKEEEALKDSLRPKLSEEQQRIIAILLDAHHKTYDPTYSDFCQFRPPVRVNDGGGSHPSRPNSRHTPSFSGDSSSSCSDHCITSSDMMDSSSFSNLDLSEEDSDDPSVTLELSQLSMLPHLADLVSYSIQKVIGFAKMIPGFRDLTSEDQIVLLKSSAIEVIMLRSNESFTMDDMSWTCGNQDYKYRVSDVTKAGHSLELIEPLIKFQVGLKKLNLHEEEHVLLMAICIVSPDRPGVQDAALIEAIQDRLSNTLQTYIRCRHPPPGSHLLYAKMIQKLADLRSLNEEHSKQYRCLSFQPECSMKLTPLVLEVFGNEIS

Chain of Peroxisome proliferator-activated receptor delta (Homo sapiens) (Q03181 whole entry, looked up): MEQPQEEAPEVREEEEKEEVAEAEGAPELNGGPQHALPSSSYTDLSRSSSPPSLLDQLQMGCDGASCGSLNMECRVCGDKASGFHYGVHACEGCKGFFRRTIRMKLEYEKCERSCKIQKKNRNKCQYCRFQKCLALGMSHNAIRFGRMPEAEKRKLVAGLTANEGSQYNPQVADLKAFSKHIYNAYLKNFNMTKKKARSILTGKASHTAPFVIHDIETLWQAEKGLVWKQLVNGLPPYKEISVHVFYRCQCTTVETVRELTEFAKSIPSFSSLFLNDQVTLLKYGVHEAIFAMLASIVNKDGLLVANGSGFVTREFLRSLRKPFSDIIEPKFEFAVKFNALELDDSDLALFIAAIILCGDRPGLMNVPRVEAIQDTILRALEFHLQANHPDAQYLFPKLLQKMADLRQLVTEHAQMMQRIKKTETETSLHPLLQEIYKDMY

As for `Nc1ccc(Cl)cc1`, the Potency entry in experiment [1], in experiment [3], in experiment [4], in experiment [6], in experiment [7] and in [8] was “inactive” in each case. Further, the Potency result in [9], in [11] and in [12] was “inactive” throughout. Moreover, the outcome in experiment [2] and in experiment [5] was inactive. The Potency in experiment [10] was 8.71 µM (active) and inactive.

In the case of `CCCC[n+]1ccccc1`, the Potency entry in experiment [1], in experiment [13], in experiment [3], in experiment [14], in experiment [15] and in experiment [4] was “inactive” in each case. Moreover, the Potency result in experiment [6], in experiment [7], in [8], in [16], in [9] and in [10] was “inactive” in each case. Moreover, the Potency entry in experiment [11] and in experiment [12] was “inactive” each time. The outcome in [5] was inactive.

For `CCC(=O)C(CC(C)N(C)C)(c1ccccc1)c1ccccc1` (stereo not given), the Potency result in [1] is “inactive and 37.4 µM (active)”; in experiment [4], 43.8 µM (active) and inactive; in experiment [8], 48.8 µM (active); in experiment [11], 43.8 µM (active). The molecule was classed as inactive in experiment [2], in experiment [18] and in experiment [5]. The Potency entry in [17], in [13], in [3], in experiment [6], in experiment [7] and in [16] was “inactive” each time. Moreover, the Potency result in experiment [9], in experiment [12] and in experiment [19] was “inactive” each time.

For the molecule `OCCOc1ccccc1`, the Potency entry in experiment [1], in experiment [17], in experiment [13], in experiment [3], in experiment [20] and in experiment [14] was “inactive” throughout. Moreover, the Potency result in experiment [15], in [4], in experiment [6], in [7], in experiment [8] and in [9] was “inactive” each time. The Potency result in experiment [10], in [11], in experiment [12] and in experiment [19] was “inactive” in each case. The molecule was called inactive in experiment [2], in [18] and in experiment [5].

Take `Nc1ccc(-c2ccc(N)cc2)cc1`: the Potency entry in experiment [1], in experiment [13], in experiment [3], in experiment [20], in experiment [14] and in experiment [15] was “inactive” each time. The Potency entry in experiment [4], in [6], in experiment [7], in experiment [8], in experiment [9] and in experiment [10] was “inactive” throughout. Besides, the Potency entry in experiment [11], in [12] and in experiment [19] was “inactive” each time. Besides, the molecule was classed as inactive in experiment [5].

For the molecule `Cc1cc(-c2ccc(N)c(C)c2)ccc1N`, the Potency result in experiment [1], in experiment [13], in experiment [3], in experiment [20], in experiment [14] and in [15] was “inactive” each time. The Potency result in [4], in [6], in experiment [7], in experiment [8], in experiment [16] and in experiment [9] was “inactive” in each case. Further, the Potency entry in experiment [10], in experiment [11], in experiment [12] and in experiment [19] was “inactive” each time. The outcome in experiment [5] was inactive.

For `Nc1ccccc1`, the Potency result in [1], in [3], in experiment [20], in experiment [14], in experiment [15] and in experiment [4] was “inactive” each time. The Potency result in experiment [6], in experiment [7], in [8], in [16], in experiment [9] and in experiment [10] was “inactive” throughout. Further, the Potency result in experiment [11] and in experiment [12] was “inactive” throughout. Further, in experiment [5], the molecule was called inactive.

On to `O=[N+]([O-])c1ccccc1O`, for which the Potency result in [1], in [13], in experiment [3], in experiment [14], in experiment [15] and in experiment [4] was “inactive” in each case. Further, the Potency entry in experiment [6], in experiment [7], in experiment [8], in [9], in experiment [10] and in [11] was “inactive” in each case. Moreover, the Potency entry in experiment [12] and in experiment [19] was “inactive” each time. Also, in experiment [5], the molecule was called inactive.
